The values that follow come from paper PMC7862700, “An all-to-all approach to the identification of sequence-specific readers for epigenetic DNA modifications on cytosine”.

Assay in all cases: DAPPL (digital affinity profiling via proximity ligation, sequencing); 10 mM Tris-HCl pH 7.5, 50 mM NaCl, 1 mM DTT, 4% glycerol, room temperature, 30 min; GST-TFs on glutathione beads, 16-mer random dsDNA library, 0.1% formaldehyde crosslink after washing; high values mean tight binding
Settings in all cases: protein: recombinant; tags: N-terminal GST; dsDNA, one strand shown

One experiment concerns the target T1, FLI1 (Homo sapiens, UniProt Q01543 1-452).
T1 sequence: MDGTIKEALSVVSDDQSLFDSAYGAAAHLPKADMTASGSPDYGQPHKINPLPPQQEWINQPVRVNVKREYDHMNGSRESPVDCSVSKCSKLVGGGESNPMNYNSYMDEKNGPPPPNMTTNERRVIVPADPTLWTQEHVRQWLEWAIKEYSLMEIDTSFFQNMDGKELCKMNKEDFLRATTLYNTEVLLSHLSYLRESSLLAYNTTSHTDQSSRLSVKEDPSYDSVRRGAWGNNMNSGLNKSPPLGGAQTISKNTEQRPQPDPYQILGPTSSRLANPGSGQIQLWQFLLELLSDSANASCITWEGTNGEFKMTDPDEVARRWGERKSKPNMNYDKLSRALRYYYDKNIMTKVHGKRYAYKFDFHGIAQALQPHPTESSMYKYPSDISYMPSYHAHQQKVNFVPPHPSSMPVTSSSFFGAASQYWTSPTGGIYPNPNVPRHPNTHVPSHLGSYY
Put shortly: (§1)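 After expression in yeast as GST fusions, human transcription factors were bound to glutathione beads, DNA-barcoded and mixed with a tag-only sample. The pools were incubated with 200 nmole of a 16-mer random double-stranded DNA library in Tris/NaCl/DTT/glycerol buffer (30 min, room temperature), washed and crosslinked with 0.1% formaldehyde. Proximity ligation with BsaI/T4 ligase ran for 1 h at 37 °C, before PCR amplification and sequencing on an Illumina NextSeq500. Binding signal is a hexamer's read frequency for a factor divided by its frequency for the tag-only sample.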

A further experiment has as its target T2, ELK1 (Homo sapiens, UniProt P19419 1-428).
T2 sequence: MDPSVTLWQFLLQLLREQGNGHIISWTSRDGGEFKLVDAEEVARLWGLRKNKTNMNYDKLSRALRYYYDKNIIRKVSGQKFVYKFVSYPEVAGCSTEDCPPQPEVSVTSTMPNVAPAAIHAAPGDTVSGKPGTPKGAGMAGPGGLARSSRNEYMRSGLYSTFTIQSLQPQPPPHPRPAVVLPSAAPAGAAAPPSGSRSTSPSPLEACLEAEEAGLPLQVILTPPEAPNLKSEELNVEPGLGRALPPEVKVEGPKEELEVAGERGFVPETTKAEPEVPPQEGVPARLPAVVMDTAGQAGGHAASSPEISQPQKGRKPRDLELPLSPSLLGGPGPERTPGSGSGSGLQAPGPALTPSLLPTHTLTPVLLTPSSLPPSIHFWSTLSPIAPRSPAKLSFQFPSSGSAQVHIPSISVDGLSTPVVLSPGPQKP
Put shortly:
as §1

A further experiment has as its target T3, GABPA (Homo sapiens, UniProt Q06546 1-454).
T3 sequence: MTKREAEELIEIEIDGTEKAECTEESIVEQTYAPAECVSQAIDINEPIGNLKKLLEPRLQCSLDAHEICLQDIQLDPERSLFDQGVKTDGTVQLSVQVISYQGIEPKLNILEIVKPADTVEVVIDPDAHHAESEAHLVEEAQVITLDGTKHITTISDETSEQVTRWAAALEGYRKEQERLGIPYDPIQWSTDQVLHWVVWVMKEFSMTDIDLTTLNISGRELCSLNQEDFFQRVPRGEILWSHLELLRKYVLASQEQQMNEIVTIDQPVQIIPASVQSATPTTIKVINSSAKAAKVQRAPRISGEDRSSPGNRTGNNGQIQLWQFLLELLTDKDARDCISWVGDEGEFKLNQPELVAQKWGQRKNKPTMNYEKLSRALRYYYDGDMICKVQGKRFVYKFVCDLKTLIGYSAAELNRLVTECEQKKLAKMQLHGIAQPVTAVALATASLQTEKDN
Put shortly: as §1

A further experiment has as its target T4, ERG (Homo sapiens, UniProt P11308 1-479).
T4 sequence: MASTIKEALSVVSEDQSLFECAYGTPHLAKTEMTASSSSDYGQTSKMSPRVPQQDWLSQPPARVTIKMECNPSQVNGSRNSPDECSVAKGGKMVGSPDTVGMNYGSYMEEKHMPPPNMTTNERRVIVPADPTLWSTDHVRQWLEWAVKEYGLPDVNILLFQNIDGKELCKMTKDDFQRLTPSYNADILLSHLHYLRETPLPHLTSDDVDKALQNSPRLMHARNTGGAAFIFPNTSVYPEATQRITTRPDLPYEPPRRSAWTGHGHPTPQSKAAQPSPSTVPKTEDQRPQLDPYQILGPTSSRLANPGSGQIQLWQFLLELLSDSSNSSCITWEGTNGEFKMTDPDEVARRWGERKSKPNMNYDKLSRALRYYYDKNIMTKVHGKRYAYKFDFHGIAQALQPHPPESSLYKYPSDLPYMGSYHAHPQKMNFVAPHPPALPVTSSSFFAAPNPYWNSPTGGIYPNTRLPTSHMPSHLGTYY
Summed up:
as §1

The next experiment addresses ELF1 (Homo sapiens, UniProt P32519 1-619). Put shortly: as §1
The target in another experiment is T5, EHF (Homo sapiens, UniProt Q9NZC4 1-300).
T5 sequence: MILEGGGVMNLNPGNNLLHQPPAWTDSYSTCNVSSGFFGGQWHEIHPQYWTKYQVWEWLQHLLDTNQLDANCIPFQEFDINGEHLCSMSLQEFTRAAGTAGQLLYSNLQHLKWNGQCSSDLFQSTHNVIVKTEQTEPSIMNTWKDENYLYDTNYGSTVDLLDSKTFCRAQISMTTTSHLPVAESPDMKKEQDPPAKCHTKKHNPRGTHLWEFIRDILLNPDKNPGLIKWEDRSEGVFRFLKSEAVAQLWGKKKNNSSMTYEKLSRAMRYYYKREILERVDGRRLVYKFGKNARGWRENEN
Summed up: as §1

In a further experiment the target is SPIB (Homo sapiens, UniProt Q01892 1-262). Put shortly: as §1
Sequence of SPIB (Q01892 whole entry): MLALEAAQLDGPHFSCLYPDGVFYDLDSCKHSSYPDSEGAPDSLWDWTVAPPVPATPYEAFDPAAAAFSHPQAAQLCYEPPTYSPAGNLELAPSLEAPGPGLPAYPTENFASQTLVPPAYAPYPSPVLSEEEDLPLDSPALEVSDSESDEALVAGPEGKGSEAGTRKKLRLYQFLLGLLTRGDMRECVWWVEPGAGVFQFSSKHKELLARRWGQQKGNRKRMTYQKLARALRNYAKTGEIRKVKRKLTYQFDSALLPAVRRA
The target in another experiment is T6, ELK3 (Homo sapiens, UniProt P41970 1-407).
T6 sequence: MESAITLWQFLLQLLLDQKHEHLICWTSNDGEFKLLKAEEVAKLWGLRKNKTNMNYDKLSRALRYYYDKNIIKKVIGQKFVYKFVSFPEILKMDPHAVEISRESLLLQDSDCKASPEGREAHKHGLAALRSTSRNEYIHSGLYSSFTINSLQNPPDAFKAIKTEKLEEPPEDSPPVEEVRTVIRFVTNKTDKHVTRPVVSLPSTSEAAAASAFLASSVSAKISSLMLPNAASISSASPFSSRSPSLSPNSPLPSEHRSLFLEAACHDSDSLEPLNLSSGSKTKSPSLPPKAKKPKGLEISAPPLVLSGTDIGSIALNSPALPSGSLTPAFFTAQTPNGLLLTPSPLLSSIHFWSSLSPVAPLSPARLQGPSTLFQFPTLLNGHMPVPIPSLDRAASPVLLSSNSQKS
Summed up: as §1

The target in a further experiment is T7, FEV (Homo sapiens, UniProt Q99581 1-238).
T7 sequence: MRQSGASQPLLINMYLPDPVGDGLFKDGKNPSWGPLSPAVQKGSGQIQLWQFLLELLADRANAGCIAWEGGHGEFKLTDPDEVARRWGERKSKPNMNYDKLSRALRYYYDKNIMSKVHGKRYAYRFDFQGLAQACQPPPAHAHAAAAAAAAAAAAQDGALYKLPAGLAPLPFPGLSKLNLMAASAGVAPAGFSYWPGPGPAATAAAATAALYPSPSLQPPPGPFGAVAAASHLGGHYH
Summed up:
as §1

Another experiment addresses ETV5 (Homo sapiens, UniProt P41161 1-510). Summed up: as §1
For the next experiment, the target named is T8, SPIC (Homo sapiens, UniProt Q8N5J4 1-248).
T8 sequence: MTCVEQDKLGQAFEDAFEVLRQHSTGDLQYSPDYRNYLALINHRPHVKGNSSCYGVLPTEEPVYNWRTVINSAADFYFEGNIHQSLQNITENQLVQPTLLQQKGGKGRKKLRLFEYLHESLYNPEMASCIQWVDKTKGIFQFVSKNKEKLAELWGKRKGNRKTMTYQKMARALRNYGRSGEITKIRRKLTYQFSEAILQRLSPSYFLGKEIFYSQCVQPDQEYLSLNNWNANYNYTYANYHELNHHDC
Put shortly: as §1

For the next experiment, the target named is ELF4 (Homo sapiens, UniProt Q99607 1-663). Summed up:
as §1

In the next experiment the target is ETV1 (Homo sapiens, UniProt P50549 1-477). Summed up:
as §1

The next experiment addresses T9, ERF (Homo sapiens, UniProt P50548 1-548).
T9 sequence: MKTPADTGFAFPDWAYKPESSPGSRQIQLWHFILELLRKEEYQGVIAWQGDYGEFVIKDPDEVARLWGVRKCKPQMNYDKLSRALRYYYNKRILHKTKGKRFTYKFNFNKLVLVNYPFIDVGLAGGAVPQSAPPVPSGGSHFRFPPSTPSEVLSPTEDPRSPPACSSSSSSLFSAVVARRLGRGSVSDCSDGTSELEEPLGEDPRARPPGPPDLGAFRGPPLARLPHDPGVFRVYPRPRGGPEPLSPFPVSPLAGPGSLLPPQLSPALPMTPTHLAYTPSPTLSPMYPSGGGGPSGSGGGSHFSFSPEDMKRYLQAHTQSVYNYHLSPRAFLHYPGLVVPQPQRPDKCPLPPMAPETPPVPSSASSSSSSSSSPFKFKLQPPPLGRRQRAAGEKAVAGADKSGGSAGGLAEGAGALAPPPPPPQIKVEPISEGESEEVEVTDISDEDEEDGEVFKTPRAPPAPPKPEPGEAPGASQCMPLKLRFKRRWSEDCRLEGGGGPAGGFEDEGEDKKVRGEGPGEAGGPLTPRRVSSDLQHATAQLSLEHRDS
Summed up: as §1

A further experiment deals with T10, ETV3L (Homo sapiens, UniProt Q6ZN32 1-361).
T10 sequence: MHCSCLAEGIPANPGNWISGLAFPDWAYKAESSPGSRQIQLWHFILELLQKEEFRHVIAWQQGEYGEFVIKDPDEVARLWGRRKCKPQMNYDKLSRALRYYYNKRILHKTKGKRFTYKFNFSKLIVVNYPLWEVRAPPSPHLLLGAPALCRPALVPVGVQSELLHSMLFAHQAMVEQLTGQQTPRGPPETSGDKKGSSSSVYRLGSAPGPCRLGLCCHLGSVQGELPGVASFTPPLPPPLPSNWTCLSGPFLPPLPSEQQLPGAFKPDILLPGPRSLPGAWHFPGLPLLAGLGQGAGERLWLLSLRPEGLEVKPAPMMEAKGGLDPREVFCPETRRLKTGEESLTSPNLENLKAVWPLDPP
Summed up:
as §1

The next experiment deals with T11, ETS2 (Homo sapiens, UniProt P15036 1-469).
T11 sequence: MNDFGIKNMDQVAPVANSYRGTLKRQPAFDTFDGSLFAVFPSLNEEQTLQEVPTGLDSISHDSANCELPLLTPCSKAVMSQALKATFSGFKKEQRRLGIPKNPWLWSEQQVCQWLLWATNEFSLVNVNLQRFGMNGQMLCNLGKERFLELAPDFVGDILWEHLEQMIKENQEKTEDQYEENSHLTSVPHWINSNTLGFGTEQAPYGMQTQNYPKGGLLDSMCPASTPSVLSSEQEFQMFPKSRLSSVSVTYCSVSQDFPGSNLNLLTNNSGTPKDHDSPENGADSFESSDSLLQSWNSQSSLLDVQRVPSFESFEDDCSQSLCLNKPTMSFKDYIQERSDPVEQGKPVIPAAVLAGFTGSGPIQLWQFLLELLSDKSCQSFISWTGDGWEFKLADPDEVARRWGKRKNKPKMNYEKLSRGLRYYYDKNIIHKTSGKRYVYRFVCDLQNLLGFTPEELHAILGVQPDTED
Summed up:
as §1

In the next experiment the target is T12, ETV3 (Homo sapiens, UniProt P41162-2 1-143).
T12 sequence: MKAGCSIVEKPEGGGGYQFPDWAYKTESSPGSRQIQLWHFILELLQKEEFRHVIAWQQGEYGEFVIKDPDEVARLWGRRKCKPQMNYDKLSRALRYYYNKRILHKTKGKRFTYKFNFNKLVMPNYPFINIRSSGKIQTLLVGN
Put shortly: as §1

For the next experiment, the target named is ETV6 (Homo sapiens, UniProt P41212 1-452). Put shortly:
as §1

Sequence of ETV5 (P41161 whole entry): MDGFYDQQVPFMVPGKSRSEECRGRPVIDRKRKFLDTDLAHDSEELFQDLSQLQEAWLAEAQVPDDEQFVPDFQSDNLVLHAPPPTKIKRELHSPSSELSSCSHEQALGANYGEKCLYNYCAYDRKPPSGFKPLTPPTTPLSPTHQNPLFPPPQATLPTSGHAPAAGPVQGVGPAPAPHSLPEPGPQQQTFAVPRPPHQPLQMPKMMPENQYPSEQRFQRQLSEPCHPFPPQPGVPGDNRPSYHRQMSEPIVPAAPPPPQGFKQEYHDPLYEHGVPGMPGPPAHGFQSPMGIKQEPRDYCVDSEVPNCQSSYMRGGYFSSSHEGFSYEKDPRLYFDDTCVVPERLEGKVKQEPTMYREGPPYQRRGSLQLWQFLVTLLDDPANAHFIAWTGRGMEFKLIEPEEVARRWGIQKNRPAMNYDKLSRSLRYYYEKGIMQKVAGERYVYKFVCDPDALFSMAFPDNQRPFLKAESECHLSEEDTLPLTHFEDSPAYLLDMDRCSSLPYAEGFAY
Sequence of ETV1 (P50549 whole entry): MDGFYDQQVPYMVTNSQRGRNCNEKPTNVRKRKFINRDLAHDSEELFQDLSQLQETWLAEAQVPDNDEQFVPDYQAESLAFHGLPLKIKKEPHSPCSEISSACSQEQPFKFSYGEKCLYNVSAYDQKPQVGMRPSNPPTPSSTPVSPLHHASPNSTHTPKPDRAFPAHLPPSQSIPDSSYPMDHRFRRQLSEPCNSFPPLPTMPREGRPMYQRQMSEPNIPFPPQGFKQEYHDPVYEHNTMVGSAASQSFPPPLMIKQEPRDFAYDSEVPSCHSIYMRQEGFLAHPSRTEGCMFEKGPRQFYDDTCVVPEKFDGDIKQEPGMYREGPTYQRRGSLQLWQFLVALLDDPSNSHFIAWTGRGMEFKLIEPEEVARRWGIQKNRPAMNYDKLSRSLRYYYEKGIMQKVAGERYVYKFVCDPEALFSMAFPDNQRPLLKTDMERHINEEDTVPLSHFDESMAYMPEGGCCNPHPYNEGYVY
Sequence of ELF4 (Q99607 whole entry): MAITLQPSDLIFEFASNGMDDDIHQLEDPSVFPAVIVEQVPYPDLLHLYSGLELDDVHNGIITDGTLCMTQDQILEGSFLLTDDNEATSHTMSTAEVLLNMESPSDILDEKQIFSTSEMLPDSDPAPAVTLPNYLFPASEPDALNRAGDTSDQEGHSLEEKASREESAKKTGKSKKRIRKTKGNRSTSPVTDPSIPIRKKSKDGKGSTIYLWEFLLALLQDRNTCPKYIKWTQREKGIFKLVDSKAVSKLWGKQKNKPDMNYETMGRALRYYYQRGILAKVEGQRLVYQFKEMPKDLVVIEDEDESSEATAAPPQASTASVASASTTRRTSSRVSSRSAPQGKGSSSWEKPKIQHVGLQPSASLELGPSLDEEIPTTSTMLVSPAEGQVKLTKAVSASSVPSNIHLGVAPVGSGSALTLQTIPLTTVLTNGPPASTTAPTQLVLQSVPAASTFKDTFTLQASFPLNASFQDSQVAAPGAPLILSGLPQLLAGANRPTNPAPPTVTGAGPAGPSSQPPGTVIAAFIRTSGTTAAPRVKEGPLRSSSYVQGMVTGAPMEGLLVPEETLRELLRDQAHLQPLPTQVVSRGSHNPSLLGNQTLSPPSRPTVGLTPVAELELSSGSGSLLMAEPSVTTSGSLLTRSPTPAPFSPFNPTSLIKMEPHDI
Sequence of ELF1 (P32519 whole entry): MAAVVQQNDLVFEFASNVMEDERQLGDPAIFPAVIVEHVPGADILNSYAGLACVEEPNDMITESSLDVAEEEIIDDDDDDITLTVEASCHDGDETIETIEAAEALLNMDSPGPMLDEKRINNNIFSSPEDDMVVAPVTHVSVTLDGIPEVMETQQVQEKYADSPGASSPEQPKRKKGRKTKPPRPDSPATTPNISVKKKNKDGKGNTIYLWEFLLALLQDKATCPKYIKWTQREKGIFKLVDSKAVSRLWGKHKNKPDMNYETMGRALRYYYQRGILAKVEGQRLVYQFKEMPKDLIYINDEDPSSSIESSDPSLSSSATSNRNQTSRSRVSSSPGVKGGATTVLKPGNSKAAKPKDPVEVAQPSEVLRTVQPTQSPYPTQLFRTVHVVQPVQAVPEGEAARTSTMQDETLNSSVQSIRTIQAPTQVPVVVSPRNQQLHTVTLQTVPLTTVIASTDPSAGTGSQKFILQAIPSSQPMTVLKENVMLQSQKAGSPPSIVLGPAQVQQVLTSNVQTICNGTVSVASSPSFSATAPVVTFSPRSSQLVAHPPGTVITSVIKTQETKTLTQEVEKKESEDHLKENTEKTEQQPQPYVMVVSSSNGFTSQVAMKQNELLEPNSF
Sequence of ETV6 (P41212 whole entry): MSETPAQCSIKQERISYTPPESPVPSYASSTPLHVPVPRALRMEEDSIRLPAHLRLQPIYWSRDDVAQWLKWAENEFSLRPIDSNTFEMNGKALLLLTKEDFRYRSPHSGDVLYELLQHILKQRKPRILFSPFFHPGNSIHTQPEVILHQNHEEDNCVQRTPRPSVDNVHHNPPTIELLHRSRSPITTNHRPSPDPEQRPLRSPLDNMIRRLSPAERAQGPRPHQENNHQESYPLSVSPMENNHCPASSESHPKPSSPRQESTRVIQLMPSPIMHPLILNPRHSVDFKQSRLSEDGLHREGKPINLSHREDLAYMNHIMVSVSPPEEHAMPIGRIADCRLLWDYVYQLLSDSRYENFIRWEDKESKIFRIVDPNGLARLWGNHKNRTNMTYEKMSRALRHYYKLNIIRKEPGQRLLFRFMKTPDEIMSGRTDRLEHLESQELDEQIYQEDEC

Regarding CCACAC, the binding signal with FLI1 was 1.07 fold enrichment (6-mer frequency, TF over GST control); with ELK1, 1.07 fold enrichment (6-mer frequency, TF over GST control); in the experiment with GABPA, 1.1 fold enrichment (6-mer frequency, TF over GST control); with ERG, 1.07 fold enrichment (6-mer frequency, TF over GST control); in the experiment with ELF1, 1.12 fold enrichment (6-mer frequency, TF over GST control); with EHF it was 1.12 fold enrichment (6-mer frequency, TF over GST control). The binding signal is 1.04 fold enrichment (6-mer frequency, TF over GST control) in the experiment with SPIB; 1.11 fold enrichment (6-mer frequency, TF over GST control) in the experiment with ELK3; 1.11 fold enrichment (6-mer frequency, TF over GST control) in the experiment with FEV; 1.11 fold enrichment (6-mer frequency, TF over GST control) with ETV5; 1.18 fold enrichment (6-mer frequency, TF over GST control) with SPIC; 1.1 fold enrichment (6-mer frequency, TF over GST control) in the experiment with ELF4. Also, the binding signal in the experiment with ETV1 is 1.1 fold enrichment (6-mer frequency, TF over GST control); with ERF, 1.08 fold enrichment (6-mer frequency, TF over GST control); in the experiment with ETV3L, 1.11 fold enrichment (6-mer frequency, TF over GST control); with ETS2, 1.03 fold enrichment (6-mer frequency, TF over GST control); with ETV3, 1 fold enrichment (6-mer frequency, TF over GST control); in the experiment with ETV6 it was 1.02 fold enrichment (6-mer frequency, TF over GST control).
